# CF NFkB block – inhibitors of PAF-induced NF-kB signaling, primary screen, cell-based, GFP fluorescence, uHTS | KKLEB NF-kB-GFP reporter, GFP fluorescence overnight | 360,000 tested, 0.86% active | AID 588850, 2011 | inhibition, % at 5 µM;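 active = at least 50% inhibition at 5 µM, scaled per plate between neutral and stimulator controls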;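 also: PAF is a Pseudomonas aeruginosa culture filtrate used as stimulus; plate controls were PAF-stimulated DMSO wells for no effect and unstimulated DMSO wells for full effect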
# TRPM1 prom inh – inhibitors of MITF-dependent TRPM1 promoter reporter, primary screen, cell-based, SK-MEL-5, single point, luciferase; SK-MEL-5 TRPM1 promoter luciferase, 24 h; inhibition, % at 12.5 µM; 330,000 tested, 0.83% active; AID 488899, 2010;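 active = mean inhibition across replicates of 60% or more, whatever share of single replicates reaches that level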
# HIF-2a inh – HIF-2a reporter inhibitors, primary screen, luminescence, 786-0 RCC cells. 786-0 RCC cells HIF-2a reporter, luciferase luminescence, overnight. 360,000 tested, 0.72% active. inhibition, % at 18.8 µM;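 active = inhibition of the luminescence signal of 40% or more relative to plate controls, in a single-dose primary screen at 18.75 µM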
# ABHD5 PLIN5 PPI – ABHD5-PLIN5 interaction inhibitors, primary screen, cell lysate, split luciferase complementation, luminescence; inhibition, % at 4 µM; Split G. princeps luciferase complementation, 4 h; Perilipin-5 (Homo sapiens) + 1-acylglycerol-3-phosphate O-acyltransferase ABHD5 (Homo …; 360,000 tested, 0.78% active;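 active = inhibition above the mean inhibition across every tested compound plus 3 SD, cut at about 22% in these data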;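 also: 0% = DMSO only wells and the 100% control is not disclosed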
# Target sequence (Q00G26 whole entry, looked up): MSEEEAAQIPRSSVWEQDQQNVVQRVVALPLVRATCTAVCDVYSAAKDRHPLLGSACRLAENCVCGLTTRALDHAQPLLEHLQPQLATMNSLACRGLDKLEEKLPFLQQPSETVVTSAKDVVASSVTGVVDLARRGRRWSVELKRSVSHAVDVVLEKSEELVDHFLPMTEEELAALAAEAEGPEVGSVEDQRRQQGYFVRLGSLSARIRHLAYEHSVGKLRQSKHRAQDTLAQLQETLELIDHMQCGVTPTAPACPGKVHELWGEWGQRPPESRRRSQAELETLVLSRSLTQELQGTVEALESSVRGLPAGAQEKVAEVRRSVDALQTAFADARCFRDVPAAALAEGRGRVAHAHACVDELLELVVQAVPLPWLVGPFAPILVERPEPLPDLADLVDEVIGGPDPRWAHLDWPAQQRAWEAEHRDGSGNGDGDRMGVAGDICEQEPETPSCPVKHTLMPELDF
# Target sequence (Q8WTS1 whole entry, looked up): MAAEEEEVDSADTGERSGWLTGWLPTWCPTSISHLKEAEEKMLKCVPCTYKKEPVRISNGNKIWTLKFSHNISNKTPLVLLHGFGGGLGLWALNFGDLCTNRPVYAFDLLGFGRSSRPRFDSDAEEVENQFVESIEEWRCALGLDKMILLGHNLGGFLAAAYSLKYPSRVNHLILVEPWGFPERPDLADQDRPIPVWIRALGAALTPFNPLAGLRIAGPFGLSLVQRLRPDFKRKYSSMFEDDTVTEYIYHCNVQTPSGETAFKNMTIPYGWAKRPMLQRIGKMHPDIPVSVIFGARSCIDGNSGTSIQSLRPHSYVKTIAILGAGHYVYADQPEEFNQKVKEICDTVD
# KKLEB cytotox – cytotoxicity in KKLEB CF airway cells, primary screen, cytotoxicity control for CF NF-kB inhibitor project, cell-based, uHTS, fluorescence assay plates; activity change (cytotoxicity), % at 5 µM; KKLEB CF airway cells viability, ATPlite luminescence, overnight; hits give low values; cells stimulated with P. aeruginosa culture filtrate; 360,000 tested, 0.36% active;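 active = corrected activity change at or below -50% at 5 µM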
# Peg3 promoter – Peg3 promoter-driven luciferase inhibitors, primary screen, cell-based, HeLa, luciferase luminescence | HeLa PEG-Prom luciferase reporter, overnight | inhibition, % at 20 µM | 360,000 tested, 1.7% active | AID 588405, 2011;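 active = inhibition of at least 50% at 20 µM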
# CF NFkB inh conf – inhibitors of PAF-induced NF-kB signaling, retest, confirmation, cell-based, GFP fluorescence, single concentration. KKLEB CF airway cells, overnight. AID 602472, 2012. inhibition, % at 5 µM. shares compounds with CF NFkB block. 1,300 tested, 64% active; in the data active = inhibition above about 40%;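 also: stimulus PAF is a Pseudomonas aeruginosa filtrate and not platelet activating factor; plate controls were DMSO wells with stimulus for no effect and unstimulated DMSO wells for full effect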
# * marks the source's active call; other numbers are inactive results; . = not tested or not shown. Most compounds without a hit are left out; they make up all but 3.1% or so of the library.
SMILES,CF NFkB block,TRPM1 prom inh,HIF-2a inh,ABHD5 PLIN5 PPI,KKLEB cytotox,Peg3 promoter,CF NFkB inh conf
COc1cccc(-c2nc(Cl)nc3cc(Cl)ccc23)c1,.,.,9,-2,.,.,.
N#CC1(NC(=O)COc2ccc(C(N)=O)cc2)CCCC1,-9,-4,4,-3,6,1,.
CC(C)(C)S(=O)N1Cc2cc(C(=O)NCC(F)(F)F)nc(-c3cccc(-c4cccc(F)c4)c3)c2[C@@H]1CCO (stereo not given in full),78*,.,15,-8,-10,69*,65*
Cc1ccc(C)c(S(=O)(=O)N(C(=O)c2ccncc2)c2ccc(OC(=O)c3ccncc3)cc2)c1,69*,-2,20,9,-9,43,85*
O=Cc1ccc(N2CCCC2)c([N+](=O)[O-])c1,-2,5,-17,6,-2,12,.
COc1cc2nc(Nc3ccc(F)cc3)nc(N)c2cc1OC,-47,-24,-43,-2,-13,-24,.
CSc1ncc(Cl)c(C(=O)Nc2nnc(SC/C=C/c3ccccc3)s2)n1,-8,10,7,6,11,13,.
Nc1cccc2c1C(=O)N(C(=O)/C=C/c1cccc(Br)c1)C2=O,56*,27,12,5,22,54*,-67
c1ccc(C2[C@H]3CN(Cc4cccnc4)[C@H](c4ccccc4)C34CC2(c2ccccc2)C4)cc1 (stereo not given in full),53*,16,-19,-8,-19,7,5
CCOc1ccc2nc(SCC(=O)c3ccc(O)cc3O)sc2c1,58*,-25,-63,-6,0,-72,45*
CC(=O)c1c(O)cc(O)c(C(C)=O)c1O,59*,13,-3,4,-11,5,52*
O=C(c1cn(Cc2ccccc2)nc1-c1cccnc1)N1CCc2ccccc2C1,0,7,20,0,8,10,.
CCOC(=O)C1CCN(c2cc3c(cc2NC(=O)c2ccc(OC)c(OC)c2)n(C)c(=O)n3C)CC1,54*,5,-9,2,9,45,23
O=C1CN(C(=O)COC(=O)CNS(=O)(=O)/C=C/c2ccccc2)c2ccccc2N1,16,0,4,1,6,14,.
Nc1c(C(=O)NCc2ccco2)c2nc3ccccc3nc2n1CCc1ccccc1,-19,17,-44,13,-1,16,.
CCOc1cc(Br)c(Br)c(C=Nc2ccc(NC(C)=O)cc2)c1O,69*,8,28,-6,-1,32,61*
CC(=O)N1CCN(Cc2nc3cc(NC(=O)COc4ccccc4)ccc3n2C)CC1,12,9,9,-2,1,13,.
O=c1c(Sc2ccccc2)c(C(F)(F)F)[nH]n1-c1ccccc1,21,-1,9,-1,3,34,.
COc1ccccc1C(=O)Nc1ccccc1SC(=O)c1ccccc1OC,51*,-8,-98,-50,2,-93,39
CC(C)(CNC(=O)CO/N=C1/C=C2CCC3C(C(O)C[C@@]4(C)C3CC[C@]4(O)C(=O)CO)[C@@]2(C)CC1)C(O)C(=O)O (stereo not given in full),70*,-7,6,3,26,-15,15
C=CCNC(=S)N1CCN(c2cc3c(cc2F)c(=O)c(C(=O)O)cn3CC)CC1,18,-4,-80,3,-7,-18,.
CCC(COC)Oc1cc(NCc2ccccc2)c2ncn(C(C)C)c2c1 (stereo not given),66*,6,12,-9,-15,0,20
CCOC(=O)c1sc(NN=C(C(=O)OC)C(=O)OC)c(C(=O)OCC)c1C,11,-5,-5,2,-12,27,.
COc1ccc(-c2cc(=O)oc3c(C)c(OC(=O)c4cccs4)ccc23)cc1,72*,-11,7,-2,12,31,96*
O=C(CCS(=O)(=O)c1ccccc1)N(CCCN1CCOCC1)c1nc2ccccc2s1,73*,-35,-141,-3,-22,108*,55*
SMILES,CF NFkB block,TRPM1 prom inh,HIF-2a inh,ABHD5 PLIN5 PPI,KKLEB cytotox,Peg3 promoter,CF NFkB inh conf
Oc1ccc(C[C@H]2CN([C@@H](Cc3ccc(O)cc3)CN3CCC[C@@H]3CN3C(=S)NC[C@@H]3Cc3ccccc3)C(=S)N2CC2CCCCCC2)cc1,58*,.,-29,16,-36,101*,20
O=C(NCc1ccccn1)C1CCCN(S(=O)(=O)c2cc(Cl)ccc2Cl)C1 (stereo not given),87*,98*,10,6,-34,99*,34
Cc1cc(Br)cn2c(Cc3ccsc3)c(-c3ccc(Cl)cc3)nc12,50*,.,-12,2,-2,46,13
COc1ccc(C2CNC(=O)C2)cc1OC1CCCC1 (stereo not given),52*,-12,4,2,-14,-10,55*
O=C(Nc1cccc(Cl)c1)Nc1csc([N+](=O)[O-])c1,54*,-6,-173,-6,-48,-67,63*
O=C(C[n+]1ccccc1)c1ccc(-c2ccccc2)cc1,-8,6,9,12,-23,-8,.
Cc1ccc(CNc2ncnc(N)c2[N+](=O)[O-])cc1,63*,-25,-29,-1,-10,-77,66*
COc1ccc(C(CNC(=O)c2c(C)nn(Cc3ccc(C)cc3)c2Cl)N2CCOCC2)cc1 (stereo not given),11,-5,11,11,0,7,.
COc1cc(C(=O)c2cc3c(cc2C)OCO3)cc(OC)c1OC,58*,.,5,0,-19,-71,82*
Oc1ccc(C[C@H]2CNC(=S)N2CC2CCCN2C[C@H](Cc2ccc(O)cc2)N2C[C@H](Cc3ccc(O)cc3)N(CC3CCCCC3)C2=S)cc1 (stereo not given in full),59*,55,-36,15,-13,43,59*
COc1ccc(-c2c(-c3cc(OC)cc(OC)c3)sc3ccc(OC)cc23)cc1,-2,4,11,-8,6,-5,.
O=C(CCc1nnc(-c2ccccc2)o1)NCc1cc(F)ccc1F,5,0,-43,-1,-6,-29,.
COc1ccc(C(=O)C=Cc2cccs2)c(O)c1,-27,-79,-284,20,14,-252,.
CC(C)CN(C(=O)CC1OC(=O)c2ccccc21)c1c(N)n(Cc2ccccc2)c(=O)[nH]c1=O (stereo not given),-19,1,3,6,7,0,.

# Screening results deposited in PubChem by several laboratories.
